Source: PubChem (National Center for Advancing Translational Sciences (NCATS))
Sfp inh = Sfp phosphopantetheinyl transferase inhibition; Q9F4F7; Biochemical Sfp PPTase activity, qHTS; Potency, µM, hits mostly inhibitors; 3.5% of 310,000 active;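 further: the enzyme is Sfp with the accession as filed and its product quenches rhodamine fluorescence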
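Fluorescence-quenching assay: 15 nM Sfp-PPTase preincubated 15 min at room temperature with compound, then 5 uM rhodamine-CoA and 12.5 uM BHQ-2-labelled YbbR peptide added. Fluorescence (ex 525/em 598 nm) read at start and after 30 min; difference gives rate.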
BAZ2B inh = BAZ2B (human) inhibition; 4.4% of 360,000 active; AlphaScreen BAZ2B-H3K14Ac peptide displacement; Q9UIF8; Potency, µM (series often up to 114 µM), usual class: inhibitors; further: nearly all actives have a fitted effect of over 60% in size
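AlphaScreen displacement of biotin-H3(5-23)K14Ac peptide (50 nM final) from BAZ2B (50 nM final) in PBS pH 7.4, 0.01% Tween-20; complex preformed 30 min RT, then compounds (top 110 uM) 30 min RT, beads 20 min dark.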
JMJD2A Tudor inh = inhibitors of human JMJD2A Tudor domain | O75164 | AlphaScreen JMJD2A-Tudor / H3K4me3 peptide binding | Potency, µM (top dose mostly 114 µM), hits mostly inhibitors | 4.4% of 390,000 active | AID 504339; further: nearly all actives have a fitted effect of over 50% in size
G9a block = blocks human histone lysine methyltransferase G9a; Potency, µM (highest dose often 102 µM), most hits filed as inhibitors; Q96KQ7; G9a H3K9 monomethylation, AlphaScreen, 2 h; 8.8% of 350,000 active; further: nearly all actives have a fitted effect of over 75% in size
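Quantitative HTS format: methyltransferase activity on a biotin-tagged H3K9 peptide is measured by AlphaScreen, using a rabbit anti-monomethyl-H3K9 antibody with streptavidin donor and anti-IgG acceptor beads. Final levels are 20 nM enzyme, 500 nM peptide, 20 uM SAM; 2 h RT.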
HP1b binding inh = blocks HP1-beta chromodomain binding to methylated histone tails; P83916; AlphaScreen HP1-beta / biotin-H3K9me3 peptide binding; Potency, µM (top dose mostly 114 µM), hits mostly inhibitors; 0.56% of 390,000 active; further: nearly all actives have a fitted effect of over 70% in size
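AlphaScreen: HP1-beta (50 nM) preformed 30 min with biotin-H3(1-18)K9me3 peptide (50 nM) in PBS pH 7.4, 0.01% Tween-20. Compound added for 30 min at RT, then streptavidin donor/nickel chelate acceptor beads (10 ug/mL) for 30 min.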
L3MBTL1 inh = inhibitors of human L3MBTL1 | Q9Y468 | AlphaScreen L3MBTL1–H3K9me1 peptide binding | Potency, µM (titrated, usually from 57.1 µM), most hits filed as inhibitors | 0.66% of 230,000 active; further: nearly all actives have a fitted effect of over 60% in size
Target sequence (Q9Y468 whole entry, looked up): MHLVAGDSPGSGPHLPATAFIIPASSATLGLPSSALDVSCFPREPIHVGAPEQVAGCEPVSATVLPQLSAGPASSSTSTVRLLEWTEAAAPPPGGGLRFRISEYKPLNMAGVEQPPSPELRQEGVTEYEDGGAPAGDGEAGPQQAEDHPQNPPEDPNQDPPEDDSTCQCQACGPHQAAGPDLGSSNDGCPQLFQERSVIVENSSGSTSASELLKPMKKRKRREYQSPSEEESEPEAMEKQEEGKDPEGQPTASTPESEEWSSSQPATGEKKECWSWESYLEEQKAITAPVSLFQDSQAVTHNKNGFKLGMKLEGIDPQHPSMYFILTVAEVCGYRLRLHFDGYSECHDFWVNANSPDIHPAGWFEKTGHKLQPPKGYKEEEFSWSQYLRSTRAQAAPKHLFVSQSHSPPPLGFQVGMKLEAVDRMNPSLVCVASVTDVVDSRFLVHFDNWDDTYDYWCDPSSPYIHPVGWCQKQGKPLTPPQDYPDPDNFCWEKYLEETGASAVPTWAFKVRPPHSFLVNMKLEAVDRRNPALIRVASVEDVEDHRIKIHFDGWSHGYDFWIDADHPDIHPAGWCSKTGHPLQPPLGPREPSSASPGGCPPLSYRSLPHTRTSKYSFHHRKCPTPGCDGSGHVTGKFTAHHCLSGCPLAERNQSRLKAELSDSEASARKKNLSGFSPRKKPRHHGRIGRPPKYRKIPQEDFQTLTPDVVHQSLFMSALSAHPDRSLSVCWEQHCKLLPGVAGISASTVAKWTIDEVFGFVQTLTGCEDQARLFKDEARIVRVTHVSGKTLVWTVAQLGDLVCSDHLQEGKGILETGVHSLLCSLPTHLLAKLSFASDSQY
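Displacement of a biotinylated histone H3(1-15) peptide monomethylated at Lys9 (75 nM) from L3MBTL1 (50 nM) was measured by AlphaScreen after a 30 min room-temperature compound incubation; cefsulodin titration served as intraplate control.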
A number is an active result; - = inactive; ? = inconclusive; . = no result given; ! = not confirmed by another sample; [ ] = another dose, or the depositor's remark. This is a sample that favours compounds with a hit; in the whole collection about 12% have one here. The call rests on the fitted dose curve; in most records, active means well fitted curve in the direction sought with a large enough effect; inconclusive means small, poorly fitted or top-dose-only effect, or another doubt; inactive means no such curve, though single readings can be large; an effect the other way counts as inactive or inconclusive.

SMILES	Sfp inh	BAZ2B inh	JMJD2A Tudor inh	G9a block	HP1b binding inh	L3MBTL1 inh
CCOC(=O)CSC1=C(C#N)C(c2ccccc2OC)CC(=O)N1 (stereo unspecified)	-	-	-	?	-	.
CCOC(=O)c1cc(C)n(CC2CCC(C(=O)Nc3cc(OC)cc(OC)c3)CC2)c1C (stereo unspecified)	.	-	-	?	-	.
O=C(CSc1nnc(CNC(=O)c2cccc(F)c2)n1-c1ccccc1)Nc1ccccc1F	.	-	-	-	-	.
CCOc1cc(CNC(=O)NC2COc3ccc(OC)cc3C2)cc(OCC)c1OCC (stereo unspecified)	.	-	-	-	-	.
CCCCNC(=O)Cn1c(=O)cc(C)c2c(C)nn(-c3cccc(Cl)c3C)c21	.	-	-	-	-	.
Cn1c(N/N=C/c2c[nH]c3ccccc23)nc2ccccc21	-	32µM	50µM	?	-	?
Cc1oc(/C=N/NS(=O)(=O)c2ccccc2)cc1Br	-	-	-	15.8µM	-	-
O=C(NCc1ccco1)/C(=C\c1ccco1)NC(=O)c1ccccc1Cl	-	-	-	?	-	.
O=C1c2ccccc2C(=O)N1CCSc1ncn[nH]1	-	-	-	-	-	-
O=C(c1ccco1)N1CCN(Cc2ccccc2F)CC1	-	?	28.2µM	28.2µM	?	-
Cc1cc(-c2n[nH]c(=S)n2/N=C/c2cc([N+](=O)[O-])ccc2Cl)n[nH]1	-	?	7.9µM	1.8µM	?	-
Fc1ccc(N/N=C/c2ccc(N3CCOCC3)cc2)c(F)c1	-	?	?	10µM	?	.
COC(=O)C1=C(C(=O)OC)[C@@H]2Nc3ccccc3[C@@]23C[C@@H](C(=O)OC)N(S(=O)(=O)c2ccc(C)cc2)C3=N1	-	.	.	.	.	.
O=C(Nc1nccs1)c1nc[nH]c1C(=O)N1CCN(c2ccccc2)CC1	.	.	32µM	.	-	?
O=C(Nc1nnc(-c2ccccc2)o1)C1CCCN1S(=O)(=O)c1cccs1 (stereo unspecified)	.	50.1µM	?	-	-	-
Nc1nc(-c2ccc(-c3ccccc3)cc2)cs1	-	-	-	44.7µM	-	-
CC(=O)Nc1ccc(S(=O)(=O)Nc2nc3ccccc3s2)cc1	-	-	-	-[12.7 µM]	-	.
Cc1ccc2c(c1C)OC(=O)CC2(C)C	-	-	-	-	-	-
COc1ccc(NC(=O)CCS(=O)(=O)c2nc(-c3cccs3)cc(C(F)(F)F)n2)cc1OC	.	-	-	-	-	.
COc1ccc(C2C=C3CNS(=O)(=O)C3CC2OC(=O)c2ccc(Cl)cc2)cc1 (stereo unspecified)	-	.	-	.	-	.
COc1ccccc1C1CC(=O)Oc2cc(O)ccc21 (stereo unspecified)	-	.	?	-	-	-
CCCOc1cccc(C(=O)Nc2ccc(-c3nc4ccccc4o3)cc2)c1	.	-	-	-	-	.
CCOC(=O)c1c(C)c(-c2ccccc2)n(CC(=O)N2CCN(C)CC2)c1C	-	-	-	71µM	-	.
Cc1ccc(-n2c(SCCN)nnc2-c2cccc(C)c2)cc1	-	79µM	-[11.4 µM]	-	-	.
CCOc1cc2c3c(c1)C1(OCCO1)C(=O)N3C(C)(C)CC2C (stereo unspecified)	-	-	-	-[12.7 µM]	-	-
SMILES	Sfp inh	BAZ2B inh	JMJD2A Tudor inh	G9a block	HP1b binding inh	L3MBTL1 inh
Cc1ccc(NC(=O)c2c(C)oc3ccc(O)c(CN4CCCC4)c23)c(C)c1	.	-	-	-	-	.
CC(=O)C1=C(c2ccc(F)cc2)N(C(C)=O)n2c(nnc2C2CCCCC2)S1	.	-	-	-	-	.
COc1ccc(N2CCN(C(=O)COc3ccccc3)CC2)cc1	-	-	-	44.7µM	-	-
Oc1cccc(/C=C/c2ccc3cccc(O)c3n2)c1	-	?	-	-	-	.
CCOc1ccc(NC(=O)CN2C(C(=O)OC)=C(c3ccccc3)c3cc(Cl)ccc3S2(=O)=O)cc1	.	-	-	-	-	.
C=C1CN(CC(=O)OC)S(=O)(=O)c2ccccc21	-	-	89µM!	-	-	.
Fc1ccc(NCc2cn3ccccc3n2)cc1	-	50.1µM	-	-	-	?
Cc1nn(CCC(=O)NC(C)C)c(=O)c2nn(-c3ccccc3)c(C)c12	.	-	-	-	-	.
Cc1ccc(CCCOC(=O)C[N+]2(C)CCOCC2)cc1	?	-	35µM	10µM	-	-
CCC(C)NC(=O)c1ccccc1NC(=O)C1COc2ccccc2O1 (stereo unspecified)	-	-	-	-	-	-
CC(NS(=O)(=O)c1ccc2c(c1)C(=O)c1cc(S(=O)(=O)NC(C)C(=O)O)ccc1-2)C(=O)O (stereo unspecified)	-	-	10µM	28.2µM	?	.
O=C(CSc1nc2[nH]ncc2c(=O)[nH]1)Nc1ccc(Cl)c(Cl)c1	.	-	-	-	-	-
O=c1c2ccccc2sn1-c1ccc(S(=O)(=O)N2CCOCC2)cc1	.	.	50.1µM	.	?	.
NC(=O)CSc1nnc(-c2ccc(S(=O)(=O)N3CCCC3)cc2)n1CC1CCCO1 (stereo unspecified)	-	-	-	-	-	-
O=C(Nc1nc(-c2ccccn2)cs1)Nc1ccc(F)cc1F	11µM	-	40µM	2.8µM	?	.
O=C(Sc1cccc2cccnc12)c1ccccc1Br	?	-	.	-	.	.
CCOC(=O)c1c(CC(C)C)csc1/N=C/C1C(=O)CCCC1=O	?	?	-	50.1µM	-	.
COc1ccc(C(=O)N/C(=C\c2cc(OC)c(OC)cc2[N+](=O)[O-])C(=O)NCCO)cc1	70.8µM	-	-	.	-	-
Cc1oc2ccc(O)c(CN3CCCC3)c2c1C(=O)Nc1cccc(Cl)c1C	.	-	-	-	-	.
CCn1c(SCc2ccc(F)cc2Cl)nc(=O)c2c(C(=O)OC)cc(C3CC3)nc21	.	-	-	-	-	.
CC(=O)NC1C(OC2OC(CC(O)C3OC([N+]4=CCC(=O)NC4=O)C(O)C3O)C(O)C(O)C2NC(=O)/C=C/CCCCCCCCC(C)C)OC(CO)C(O)C1O (stereo unspecified)	-	.	.	-	.	.
CCN1CCC2(CC1)C(C#N)=C(N)Oc1c2sc2nc(C)cc(C)c12	50µM	-	-	?	-	-
Cc1ccccc1-c1nn2c(-c3ccccc3)nnc2s1	56µM	-	-	-[12.7 µM]	-	-
O=C(Oc1cc(=O)oc2c1c(=O)n1c3c(cccc23)CC1)c1ccc(F)cc1	-	?	-	.	-	-
COc1cc(/C=C2/SC(=O)NC2=O)ccc1Oc1ccc([N+](=O)[O-])cc1[N+](=O)[O-]	50.1µM	?	-[11.4 µM]	?	-	.
Cc1cc(C)c(S(=O)(=O)Nc2ccc[nH]c2=O)c(C)c1	50µM	-	-	8.9µM	-	-
N#CCSc1ccsc1C(=O)Nc1ccc(F)cc1	?	-	-	7.9µM	?	-
